Rows were chosen to be rich in hits. Some 2.4% of all compounds tested hit in one or more screens of this group.
ULK1 inh – blocks human autophagy kinase ULK1; O75385; 1.9% of 30,000 active; inhibition, % at 5.96 µM; AlphaScreen Atg13 phosphorylation by ULK1, luminescence; in the data active means inhibition above about 43%
ASK1 inh – human ASK1 kinase inhibition, primary screen. 0.99% of 22,000 active. AID 1159602. Q99683. AlphaScreen MKK6 phosphorylation by ASK1, luminescence. inhibition, % at 7.44 µM; in the data active means inhibition above about 35%
Hits are given with their value; – = inactive; · = not tested or not shown; ! = not active in a repeat.

SMILES | ULK1 inh | ASK1 inh
c1cncc(Nc2nc(NC3CC3)c3[nH]cnc3n2)c1 | 60 | –
CC(=O)Nc1ccc(Nc2nc(Cl)nc3c2ncn3C(C)C)cc1 | 47.2 | –
Cn1cnnc1-c1ccc(Nc2nccc(-c3ccc(NS(C)(=O)=O)cc3)n2)cc1 | – | –
COC(=O)c1cccc(-c2cc(NC(=O)Cc3ccccc3)n[nH]2)c1 | – | –
CC(=O)c1cccc(-c2cc(Nc3ccc(N4CCOCC4)cc3)nc(N)n2)c1 | – | –
NC(=O)c1cnc(Nc2ccnc(Nc3ccc(N4CCOCC4)cc3)c2)s1 | – | –
CNC(=O)c1cc(F)ccc1Nc1cc(Nc2ccc(N3CCOCC3)cc2OC)ncc1C(F)(F)F | 84 | –
CC(C)n1c(N2CCN(Cc3ccc4c(c3)OCO4)CC2)nc2c(NCc3nc4ccccc4[nH]3)ncnc21 | – | –
C=CCN(CC=C)C(=O)c1cc(OC)cc(OC)c1 | – | ·
O=C(NCc1ccccc1)c1cccc(-n2ncc3ccc(-c4nn[nH]n4)cc32)c1 | – | –
CC(=O)Nc1ccc(Nc2nc(Nc3cnccn3)nc3c2ncn3C(C)C)cc1 | 61.3 | –
NC(=O)c1ccccc1Nc1nc(Nc2ccc(Cl)cc2)ncc1Cl | – | –
OC[C@H]1OC(O)[C@H](O)[C@@H](O)[C@H]1O (stereo partly drawn) | – | ·
FC(F)(F)c1ccc(Nc2nc(Nc3ccc(N4CCOCC4)cc3)c3ncn(-c4ccsc4)c3n2)cc1 | – | –
Cc1ccc(-c2cccc3cnc(Nc4ccc(C(=O)N5CCN(C)CC5)cc4)nc23)cn1 | 58 | –
CC(C)NC(=O)c1cccc(NC(=O)Nc2ccc(-c3ncnc4[nH]cc(Cl)c34)cc2)c1 | 70 | –
O=C(NCc1nc2ccccc2[nH]1)c1ccc2nc(Nc3cccnc3)sc2c1 | – | –
CC(=O)c1cccc(-c2nc(NCCO)c3ncn(Cc4ccc(C(F)(F)F)cc4)c3n2)c1 | – | –
Cc1cc(O)c2c(c1)Cc1cccc(O)c1C2=O | 44 | ·
COc1ccc(CCNc2nc(Nc3cc(OC)c(OC)c(OC)c3)nc3nc[nH]c23)cc1 | 68.7 | –
COc1ccc(Nc2ncc(Cl)c(Nc3ccccc3-c3ccn(C)n3)n2)cc1 | – | –
CC(C)N(CCNc1nc(Nc2cccc(N(C)C)c2)nc2c1ncn2C1CCCCC1)C(C)C | – | –
Cc1cnc(-c2ccc(C(=O)N3CCN(C)CC3)cc2)nc1Nc1ccc(N2CCOCC2)cc1 | – | –
COc1cc(N2CCOCC2)ccc1Nc1cc(Nc2ccccc2-c2ncco2)c(C(F)(F)F)cn1 | – | –
c1ccc(Nc2ccnn2-c2ccnc(Nc3ccc(N4CCOCC4)cc3)c2)cc1 | – | –
SMILES | ULK1 inh | ASK1 inh
CNC(=O)c1ccccc1Nc1cc(Nc2ccc(C(=O)NC[C@H](O)C(=O)N(C)C)cc2OC)ncc1C(F)(F)F | 89.1 | –
C[C@@H](N)C1CCC(C(=O)Nc2ccncc2)CC1 (stereo partly drawn) | 63.6 | –
O=C(Nc1ccc(N2CCOCC2)cc1)c1cccc(N2CCN(c3ccccn3)CC2)n1 | – | –
Cc1ncn(-c2ccc(Nc3ncc4ccnc(-c5ccccc5)c4n3)cc2)n1 | – | –
CC(=O)Nc1ccc(Nc2nc(-c3ccc(N4CCOCC4)nc3)ncc2C)cc1 | 59 | –
CC(=O)N1CCC(Nc2ncc3cccc(-c4ccc(C)nc4)c3n2)CC1 | – | –
C[C@H]1c2cccc(O)c2C(O)=C2C(=O)[C@]3(O)C(O)=C(C(N)=O)C(=O)[C@@H](N(C)C)[C@@H]3[C@@H](O)[C@@H]21 | 52 | ·
NC(C(=O)N1CCN(C(=O)c2ccc3[nH]ncc3c2)CC1)c1cccc(Cl)c1 (stereo not drawn) | – | –
Cc1cncc2cccc(NC3CCCNC3)c12 (stereo not drawn) | 72 | –
Nc1cccc(-c2nc(NCc3ccccc3)c3ncn(-c4ccccc4)c3n2)c1 | – | –
O=C(Nc1cccc(Cl)c1)N1CCc2nc3ccccn3c(=O)c2C1 | – | ·
Cc1cc(Nc2ccccc2)nc(-c2ccc(C(=O)N3CCN(C)CC3)cc2)n1 | – | –
COc1cc(NC(=O)c2cccc(-n3cc(NC(=O)Nc4ccccc4)cn3)c2)cc(OC)c1OC | – | –
CCCNc1nc(Nc2nc3ccccc3n2C)nc2c1ncn2CCN1CCCC1=O | – | –
O=C(c1cccc(Nc2nccc(-c3ccc4c(=O)[nH]c(C5CC5)nc4c3)n2)c1)N1CCCC1 | 65 | –
O=C1N(Cc2ccccc2)CCN1c1ccc(F)cc1F | – | ·
O=C(Nc1ccc(Oc2ccccc2)cc1)c1cc(N2CCc3ccccc3C2)nc2ccccc12 | – | –
NC(=O)c1ccccc1Nc1cc(Oc2ccc(N3CCNCC3)cc2)ncc1C(F)(F)F | 60 | –
O=c1c(-c2ccc(O)cc2)coc2cc(O)cc(O)c12 | – | ·
Oc1ccc(CCNc2nc(Nc3ccc4ncccc4c3)nc3nc[nH]c23)cc1 | 59.9 | –
CC(C)n1cnc2c(Nc3ccc(N4CCOCC4)cc3)nc(Nc3cnccn3)nc21 | 65.0 | –
Cc1cc2c(C(C)C)c(O)c(O)c(C=O)c2c(O)c1-c1c(C)cc2c(C(C)C)c(O)c(O)c(C=O)c2c1O | 57 | ·
O=C(O)c1ccc(Nc2nccc(-c3ccccc3)n2)cc1 | – | –
FC(F)(F)c1ccc(Cn2cnc3c(Nc4ccc(N5CCOCC5)cc4)nc(Nc4ccccc4)nc32)cc1 | – | –
NC(=O)c1ccccc1Nc1cc(NC(=O)Cc2ccc(CN3CCOCC3)cc2)ncc1C(F)(F)F | 63 | –

Assay outcomes from PubChem.
